These results are taken from PubChem BioAssay AID1903 (Southern Research Specialized Biocontainment Screening …, 2009).

The whole screen tested about 310,000 compounds, of which about 1,200 (0.39%) were called active. These entries were drawn from the full list. Results with a measured potency or affinity are listed apart. Unmarked numbers belong to inactive results. The rule behind the calls is not given here.

For the assay, the target named is Large T antigen (Simian virus 40) (UniProt P03070). The experiment in a line: SV40 large T antigen inhibitors, biochemical (AID 1903). To be noted: SV40 large T antigen ATPase/helicase inhibition assay; at 20 µM; active compounds read high.
Chain of Large T antigen (Simian virus 40) (P03070 whole entry, looked up): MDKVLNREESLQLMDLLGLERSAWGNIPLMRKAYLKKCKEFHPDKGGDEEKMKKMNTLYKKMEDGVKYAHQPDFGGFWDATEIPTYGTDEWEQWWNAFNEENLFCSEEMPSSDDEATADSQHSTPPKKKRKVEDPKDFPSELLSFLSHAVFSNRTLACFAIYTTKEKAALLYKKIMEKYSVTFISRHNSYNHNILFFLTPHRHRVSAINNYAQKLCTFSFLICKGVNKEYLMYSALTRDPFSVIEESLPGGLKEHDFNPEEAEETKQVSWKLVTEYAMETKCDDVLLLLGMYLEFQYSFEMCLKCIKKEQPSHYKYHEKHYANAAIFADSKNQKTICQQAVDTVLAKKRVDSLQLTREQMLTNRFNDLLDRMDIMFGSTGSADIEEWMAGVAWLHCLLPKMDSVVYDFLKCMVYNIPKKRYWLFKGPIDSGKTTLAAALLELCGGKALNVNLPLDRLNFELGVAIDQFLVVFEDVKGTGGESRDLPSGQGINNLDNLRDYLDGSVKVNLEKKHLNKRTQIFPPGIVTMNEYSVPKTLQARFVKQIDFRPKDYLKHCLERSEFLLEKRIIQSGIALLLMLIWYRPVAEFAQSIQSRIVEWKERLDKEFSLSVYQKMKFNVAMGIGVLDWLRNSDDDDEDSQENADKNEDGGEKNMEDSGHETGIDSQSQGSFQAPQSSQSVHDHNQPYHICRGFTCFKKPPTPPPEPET
A word on the inhibition: it is the relative decrease from the control value, in per cent. As for `Cc1ccc(S(=O)(=O)NCC(=O)Nc2cccc([N+](=O)[O-])c2)cc1`, the inhibition was 1.03%.

For `Cc1onc(-c2c(Cl)cccc2Cl)c1/C(N)=N/OC(=O)C(C)(C)C`, the inhibition is 7.65%.

Take `CC[C@H](C)/C=C(C)/C=C/C1=CC2=CC(=O)[C@]3(C)OC(=O)[C@@H](C(C)=O)[C@@H]3C2=CO1`: the inhibition is 18%.

In the case of `CCC(C)/C=C/C1=CC2=C(Cl)C(=O)C3(C)OC(=O)C(C(=O)C(C)C(C)O)C3C2=CO1` (stereo not drawn), the inhibition is 12.9%.

Turning to `COC(=O)CCC(=O)OC1(C)C(=O)C2=COC(c3ccc(OC)cc3)=CC2=C(Br)C1=O` (stereo not drawn), the inhibition is 50.8%.

Regarding `O=C(CSc1nc(-c2ccccc2)c(-c2ccccc2)o1)N1CCOCC1`, the inhibition is 4.01%.

Regarding `O=C(CNC(=O)c1ccc(Cl)cc1Cl)OCc1nnc(-c2ccccc2)o1`, the inhibition was 15.1%.

As to `CC1(C)CC(=O)c2sc(NC(=O)C3COc4ccccc4O3)nc2C1` (stereo not drawn), the inhibition was 4.75%.

On to `O=C(C1CCN(S(=O)(=O)c2cccs2)CC1)N1CCCCC1`, for which the inhibition is 13.9%.

For the molecule `Cc1cc(C)c2c(CN3CCCCC3)cc(=O)oc2c1`, the inhibition is 20.4%.

As for `Cc1cc(C)c2c(CN3CCN(C)CC3)cc(=O)oc2c1`, the inhibition is -0.86%.

Take `COC1CCN(C(=O)CC2C(=O)NCCN2CC(C)(C)C)CC1` (stereo not drawn): the inhibition is -3.7%.

For the molecule `O=C(CC12CC3CC(CC(C3)C1)C2)Nc1nncs1`, the inhibition was 12.5%.

As to `COc1ccc(NC(=O)CCc2c(C)nc3nc(C)nn3c2C)cc1`, the inhibition is -3.06%.

As to `O=C(c1cc2ccccc2oc1=O)N1CCN(S(=O)(=O)c2ccccc2)CC1`, the inhibition is 18.2%.

`O=C1NN(c2ccccc2)C(=O)/C1=C\c1ccc2c(c1)OCO2`: the inhibition is 18%.

Turning to `O=C1NC(=S)N/C1=C/c1cc2c(cc1[N+](=O)[O-])OCO2`, the inhibition was 3%.

In the case of `O=C(CCN1C(=O)/C(=C/C=C/c2ccccc2)SC1=S)Nc1nc2ccccc2s1`, the inhibition is 9.79%.

For `Cc1ccccc1NC(=O)c1ccc2c(c1)CCN2S(C)(=O)=O`, the inhibition was 11.3%.

For the molecule `CCC(C)n1c(SCC(=O)/C(C#N)=C(\C)N)nc2ccccc2c1=O` (stereo not drawn), the inhibition is 7.34%.

Consider `C/C(=C\c1ccccc1)C(=O)Nc1nc2ccc([N+](=O)[O-])cc2s1`, for which the inhibition was 8.41%.

As for `S=c1[nH]nc(-c2ccncc2)n1/N=C/c1cccc(Cl)c1`, the inhibition is 29.1%.

Take `CC(/C=N/n1c(-c2cccnc2)n[nH]c1=S)=C\c1ccco1`: the inhibition is 31.8%.

As for `Cc1ccc(/C=N/n2c(C)nnc2C)cc1`, the inhibition was 19.4%.

`CC(=C/c1ccccc1)/C=N/n1c(-c2ccncc2)n[nH]c1=S`: the inhibition is 19%.

Regarding `Cc1cccc(/C=N/n2c(C)nnc2C)c1`, the inhibition is 10.3%.

For the molecule `S=c1[nH]nc(-c2ccco2)n1/N=C/c1ccc(Cl)cc1`, the inhibition is 31%.

Turning to `Clc1ccccc1CN1CCN(/N=C/C=C/c2ccco2)CC1`, the inhibition is 15.9%.

In the case of `S=c1[nH]nc(-c2n[nH]c3c2CCC3)n1/N=C/C=C/c1ccccc1`, the inhibition was 20.8%.

Regarding `COC(=O)c1cn(NC(=O)CC2CCCCC2)c(=O)c2ccccc12`, the inhibition is 1.58%.

Regarding `O=c1[nH]cnc2onc(-c3ccc(F)cc3)c12`, the inhibition was 34%.

For `O=[N+]([O-])c1cccc2nc(-c3ccccc3)c(-c3ccccc3)nc12`, the inhibition is 1.39%.

Take `CCCCOc1ccc(C(=O)NCc2ccccn2)cc1`: the inhibition was -4.84%.

In the case of `COc1ccc(C(=O)NC(=S)NC(C)c2ccccc2)cc1` (stereo not drawn), the inhibition is 5.22%.

Consider `Cc1ccc(C)c(N2CCN(CCCNC(=O)CCn3c(=O)c4cccn4c4cccnc43)CC2)c1`, for which the inhibition is 15.1%.

Take `Cc1cc(C(C)(C)C)ccc1OCC(=O)N/N=C\c1c(C)n(C)n(-c2ccccc2)c1=O`: the inhibition is -3.36%.

Regarding `COc1ccc(CN2CCC(n3nccc3NC(=O)CCOc3ccccc3)CC2)cc1C`, the inhibition is 5.92%.

`O=C(NCc1ccco1)c1csc2c1CCCCC2`: the inhibition is 1.56%.

For the molecule `Cc1cc(C)cc(CSCC(=O)N/N=C/c2ccc(OCC(=O)NCc3ccco3)cc2)c1`, the inhibition was 10.9%.

Take `CC(/C=N/n1c(-c2ccc(C)cc2)n[nH]c1=S)=C\c1ccco1`: the inhibition was 19.5%.

Turning to `CC(/C=N/n1c(-c2ccc(Cl)cc2)n[nH]c1=S)=C\c1ccco1`, the inhibition was 22.6%.

For the molecule `CC(/C=N/n1c(-c2ccccc2)n[nH]c1=S)=C\c1ccco1`, the inhibition was 33.1%.

As to `CC(/C=N/n1c(-c2ccco2)n[nH]c1=S)=C\c1ccco1`, the inhibition is 28.2%.

On to `Cc1ccsc1/C=N/n1c(-c2ccccc2)n[nH]c1=S`, for which the inhibition was 18.6%.

As for `Cc1ccsc1/C=N/n1c(-c2ccncc2)n[nH]c1=S`, the inhibition was 25.6%.

With `CCOc1ccccc1NC(=S)NCCc1ccc(F)cc1`, the inhibition was 2.66%.

Regarding `O=C(CS(=O)(=O)c1ccc(F)cc1)Nc1nnc(-c2cccs2)o1`, the inhibition is 28.3%.

With `COc1ccc(OC(=O)COc2ccc(Cl)cc2)cc1`, the inhibition is 21.7%.

Consider `Cc1cccc(NC(=S)N2CCN(c3ccccn3)CC2)c1`, for which the inhibition was 7.16%.

As for `COC(=O)C1=NNC2(C)C(=O)N(c3ccc(C)cc3)C(=O)C12` (stereo not drawn), the inhibition was 1.54%.

As for `Cc1cc(C(C)C)n2c(nc3ccccc32)c1C#N`, the inhibition was 3.46%.

`CCc1c(C)c(C#N)c2nc3ccccc3n2c1Cl`: the inhibition was -5.75%.

On to `CCc1ccc(N(C(=O)CNC(=O)c2ccco2)C(C(=O)NC2CCCC2)c2cccnc2)cc1` (stereo not drawn), for which the inhibition is 12.2%.

For `COc1ccc(/C=C2/SC(=S)N(CCCC(=O)Nc3ccc(O)cc3)C2=O)cc1`, the inhibition was 5.12%.

Turning to `O=C1ON=C(c2ccc(Cl)cc2)/C1=C/c1ccc(O)cc1`, the inhibition is 34.8%.

Consider `COc1cc(/C=C2\C(=O)ON=C2c2ccccc2)cc(Cl)c1O`, for which the inhibition was 32.2%.

Consider `COc1ccc(/C=C2\C(=O)ON=C2c2ccccc2)cc1`, for which the inhibition is 72.8%.

Consider `O=C1ON=C(c2ccccc2)/C1=C/c1ccc(O)cc1`, for which the inhibition was 48%.

With `O=C1ON=C(c2ccccc2)/C1=C/c1ccccc1`, the inhibition is 48.5%.

Consider `O=C1ON=C(c2ccccc2)/C1=C/c1cccnc1`, for which the inhibition is 1.23%.

As to `O=C1ON=C(c2ccccc2)/C1=C/c1ccco1`, the inhibition was 36.5%.

Consider `COc1cc(/C=C2\C(=O)ON=C2c2ccccc2)cc(OC)c1OC`, for which the inhibition was 9.78%.

For the molecule `CCc1ccc(C(=O)OCC(=O)NCCNC(=O)COC(=O)c2ccc(CC)cc2)cc1`, the inhibition is 4.49%.

As for `CCC(C)[C@H](N)c1cn([C@@H](Cc2ccc(O)cc2)C(=O)N2CCNCC2)nn1` (stereo partly drawn), the inhibition was 3.28%.

On to `NC(=O)C1CCN(C(=O)Cc2ccc([N+](=O)[O-])cc2)CC1`, for which the inhibition is 21.5%.

Consider `O=C(Nc1cc(F)ccc1F)C1CCN(S(=O)(=O)c2cccc3nonc23)CC1`, for which the inhibition is 9.1%.

As to `CCCS(=O)(=O)c1c(S(=O)(=O)CCC)c2ccc(C(N)=O)cn2c1C(=O)c1ccc(F)cc1`, the inhibition was 24%.

For the molecule `COCC(C)NC(C(=O)Nc1ccc(Cl)c([N+](=O)[O-])c1)c1ccccc1` (stereo not drawn), the inhibition is 0.39%.

Consider `CC1(C)CC(C(=O)NCCC(c2ccccc2)c2ccco2)CCO1` (stereo not drawn), for which the inhibition was 3.84%.

As to `CC(=O)Nc1nonc1-c1nc2ccccc2n1CCC(C)C`, the inhibition was -3.72%.

Take `CCCCOc1cccc(C(=O)N(Cc2ccccc2)C2CCS(=O)(=O)C2)c1` (stereo not drawn): the inhibition is -0.72%.

Regarding `CC1CCN(C(=O)N[C@@H](Cc2ccccc2)C(=O)O)CC1`, the inhibition is 0.13%.

With `O=C1C2C3CCC(O3)C2C(=O)N1c1cccc(O)c1` (stereo not drawn), the inhibition is -1.61%.

In the case of `COc1cccc(C(=O)Nc2nnc(-c3ccccc3)s2)c1OC`, the inhibition was 13.1%.

As for `O=C(Nc1ccncc1)C1CC(=O)N(c2ccc(F)cc2)C1` (stereo not drawn), the inhibition was 12.3%.

Turning to `COC(=O)C1=C(C(=O)OC)[C@@H]2N(C)c3ccc(OC)cc3[C@@]23C[C@@H](C(=O)OC)N(C(=O)c2ccco2)C3=N1`, the inhibition was 27.8%.

In the case of `COc1ccc(/C=C2\C(=O)ON=C2c2ccccc2)cc1OC`, the inhibition was 53.9%.

Regarding `COc1ccc(/C=C2/C(=O)ON=C2c2ccccc2)cc1OC`, the inhibition is 12.2%.

On to `Cc1ccc(C)c(NC(=S)NC(NC(=O)Cc2ccccc2)C(Cl)(Cl)Cl)c1` (stereo not drawn), for which the inhibition is 5.58%.

Consider `CCC1CCCCN1CCCNC(=O)C1CCN(c2nnc(-n3cccc3)s2)CC1` (stereo not drawn), for which the inhibition is 8.7%.

On to `CCOc1ccc(CCNC(=O)C2CCN(c3nnc(-n4cccc4)s3)CC2)cc1`, for which the inhibition was 7.09%.

Consider `CCN1CCN(CCCNC(=O)C2CCN(c3nnc(-n4cccc4)s3)CC2)CC1`, for which the inhibition was 12.4%.

Take `CC1CC(C)CN(CCCNC(=O)C2CCN(c3nnc(-n4cccc4)s3)CC2)C1` (stereo not drawn): the inhibition was 7.41%.

With `Cc1ccc(C)n1-c1nnc(N2CCC(C(=O)NCCCN3CC(C)CC(C)C3)CC2)s1` (stereo not drawn), the inhibition was -2.68%.

Turning to `CC1CCCCN1CCCNC(=O)C1CCN(c2nnc(-n3cccc3)s2)CC1` (stereo not drawn), the inhibition is 6.84%.

With `O=C(NC1CC(=O)N(c2ccc3c(c2)OCCO3)C1)N1CCCCC1` (stereo not drawn), the inhibition is 11.8%.

With `CCN(CC)S(=O)(=O)c1ccc(S(=O)(=O)N2CCN(CCC#N)CC2)cc1`, the inhibition was 2.53%.

On to `CCCc1nc2ccc(NC(C)=O)cc2c(=O)n1Cc1ccccc1Cl`, for which the inhibition is 19.8%.

Consider `CC1CCCCC1NC(=O)/C(C#N)=C/c1ccc(F)c(F)c1` (stereo not drawn), for which the inhibition was -0.71%.

On to `CC(=O)N1N=C(c2ccc(NS(C)(=O)=O)cc2)CC1c1ccc2nccnc2c1` (stereo not drawn), for which the inhibition was 8.1%.

Turning to `O=C(O)C1CC=CCC1C(=O)NC1CCCCC1` (stereo not drawn), the inhibition was 20.5%.

In the case of `Cn1cnc([N+](=O)[O-])c1Sc1nnc(-c2cccnc2)n1C`, the inhibition was 7.52%.

Consider `CCn1ncc([N+](=O)[O-])c1C(=O)n1nc(C)cc1C`, for which the inhibition was 18.1%.
